Measured values from PubChem BioAssay (NCI).
Compounds without any hit were thinned out: in the full panel of roughly 83,000, 20% have a hit.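 96-well plates, one dose, 48 hours. Percent growth reported; active if below 10.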 The source made the active and inactive calls.

Assays:
Test in all cases: NCI-60 one-dose screen, 48 h (100 = growth as untreated, 0 = no growth, -100 = all killed)
Conditions in all cases: 10 µM unless noted
[1] = test system: NCI-H23 lung
[2] = test system: NCI-H226 lung
[3] = test system: NCI-H322M lung
[4] = test system: HOP-62 NSCLC
[5] = test system: NCI-H460 lung
[6] = test system: HOP-92 NSCLC
[7] = test system: NCI-H522 lung
[8] = test system: A549/ATCC NSCLC
[9] = test system: 786-0 renal
[10] = test system: COLO 205 colon
[11] = test system: K-562 leukemia
[12] = test system: MALME-3M melanoma
[13] = test system: MDA-MB-231 breast
[14] = test system: RXF 393 renal
[15] = test system: SF-268 CNS
[16] = test system: SF-295 CNS
[17] = test system: SF-539 CNS
[18] = test system: UACC-257 melanoma
[19] = test system: M14 melanoma

Measured: growth

CC1(C)C2CCC(O)(C(=O)O)C1C2 (configuration not stated)
inactive: [1] 113% | [2] 113% | [3] 95.9% | [4] 113% | [5] 116% | [6] 117% | [7] 117% | [8] 111% | [9] 107% | [10] 127% | [11] 108% | [12] 109% | [13] 98.9% | [14] 136% | [15] 112% | [16] 103% | [17] 103% | [18] 124% | [19] 105%

COc1cc2c(cc1I)-c1c(cc(OC)c(OC)c1OC)CC[C@@H]2NC(C)=O
inactive: [2] 33.6% | [3] 61.6% | [4] 14.7% | [6] 43.7% | [8] 28.3% | [9] 16.4% | [12] 72.4% | [14] 29.8% | [18] 56.7%
active: [1] 4.9% | [5] 1.44% | [7] -22.3% | [10] -52.8% | [11] 9.91% | [13] -6.61% | [16] -1.65% | [17] -30.6% | [19] -12.9%

CC(C)=CCC[C@H](C)c1ccc(C)c2c1OCN(CCO)C2
inactive: [1] 81.7% | [2] 91.2% | [3] 104% | [4] 80.4% | [5] 96% | [7] 78.1% | [8] 82.4% | [9] 61% | [10] 119% | [11] 77.7% | [12] 89.5% | [13] 88.8% | [14] 52.4% | [16] 98.6% | [17] 88.2% | [18] 92.3% | [19] 90.9%
active: [6] 4.21%

CCCCCCCCCCCCCCCCCC1=NC(C)(C)CN1C(C)(C)CO
inactive: [2] 22.9% | [3] 16.3% | [16] 54.3%
active: [1] -14.5% | [4] -100% | [5] -100% | [6] -6.66% | [7] -84.8% | [8] -93.8% | [9] -37.5% | [10] -99.8% | [11] -56.6% | [12] -58.1% | [13] -71.6% | [14] -68.7% | [15] -84.6% | [17] -45% | [18] -41% | [19] -100%

Clc1ccccc1Nc1nnc(-c2ccncc2)s1
inactive: [1] 102% | [2] 101% | [3] 93.7% | [4] 118% | [5] 99.7% | [6] 93.9% | [7] 98.6% | [8] 95% | [9] 80.2% | [10] 114% | [11] 101% | [12] 109% | [13] 108% | [14] 107% | [15] 105% | [16] 88.7% | [17] 108% | [18] 108% | [19] 104%

O=[N+]([O-])c1ccccc1CN1CCCCC1
inactive: [1] 92.8% | [2] 112% | [3] 106% | [4] 107% | [5] 116% | [6] 89.7% | [7] 110% | [8] 106% | [9] 111% | [10] 111% | [11] 136% | [12] 121% | [13] 105% | [14] 104% | [15] 112% | [16] 112% | [17] 104% | [18] 110% | [19] 114%

CSCCC1NC(=O)C(C(C)=Nc2ccccc2)=C1O (configuration not stated)
inactive: [1] 105% | [2] 112% | [3] 102% | [4] 107% | [5] 114% | [6] 108% | [7] 116% | [8] 101% | [9] 98.9% | [10] 105% | [11] 124% | [12] 112% | [13] 109% | [14] 109% | [15] 111% | [16] 97.7% | [17] 119% | [18] 113% | [19] 103%

CCCCCCCCCCCCCCCC1=NCC[N+]1(CCO)CCO
inactive: [1] 53.7% | [2] 73.4% | [3] 84.7% | [4] 57.7% | [7] 40.8% | [8] 50% | [9] 55.5% | [10] 82.8% | [12] 108% | [13] 36.7% | [14] 34.9% | [16] 76.7% | [17] 73.3% | [18] 102%
active: [5] 3.37% | [6] 5.24% | [11] 1.44% | [19] 7.86%

COC(=O)c1ccc(NC(N)=NCCC(C)(C)c2ccc(C(F)(F)F)cc2)nc1
active: [10] -71.2% | [11] 1.24% | [12] -30.9% | [19] -40%
inactive: [1] 17.5% | [2] 37.4% | [3] 74.5% | [4] 63.7% | [5] 31.6% | [6] 39% | [7] 39% | [8] 54.2% | [9] 56.9% | [13] 42.7% | [14] 58.7% | [16] 29.5% | [17] 79.3% | [18] 38.8%
